Data published in PubChem BioAssay (EPA / NIEHS).
Several values for one entry are separate records, joined by “and”; a condition that tells them apart may be missing. Identical values can stand only once. Inconclusive results are not listed. More than one record can exist for a structure, and the calls need not agree. Activity calls are given as the source filed them. How the source made its calls: active means hit-call score of the fitted dose curve at least 0.9, where 1 is the maximum; inconclusive means response in the unintended direction; inactive means score below 0.9.

Molecular target: Estrogen receptor beta (Homo sapiens) (UniProt Q92731)
Test: OT_ER_ERbERb_0480: Odyssey Thera (OT) 8-hour HEK293T Protein-Complementation Assay for Estrogen Receptor-beta/-beta Homodimer (AID 2283357);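 further: active means signal gain over DMSO baseline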
Outline: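 Fluorescence gain from complemented reporter fragments on ER-beta LBD homodimer in HEK293T was quantified against DMSO controls after 8 h treatment, fixation in 4% formaldehyde and Draq5 staining.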

Estrogen receptor beta (Homo sapiens), sequence (Q92731 whole entry, looked up): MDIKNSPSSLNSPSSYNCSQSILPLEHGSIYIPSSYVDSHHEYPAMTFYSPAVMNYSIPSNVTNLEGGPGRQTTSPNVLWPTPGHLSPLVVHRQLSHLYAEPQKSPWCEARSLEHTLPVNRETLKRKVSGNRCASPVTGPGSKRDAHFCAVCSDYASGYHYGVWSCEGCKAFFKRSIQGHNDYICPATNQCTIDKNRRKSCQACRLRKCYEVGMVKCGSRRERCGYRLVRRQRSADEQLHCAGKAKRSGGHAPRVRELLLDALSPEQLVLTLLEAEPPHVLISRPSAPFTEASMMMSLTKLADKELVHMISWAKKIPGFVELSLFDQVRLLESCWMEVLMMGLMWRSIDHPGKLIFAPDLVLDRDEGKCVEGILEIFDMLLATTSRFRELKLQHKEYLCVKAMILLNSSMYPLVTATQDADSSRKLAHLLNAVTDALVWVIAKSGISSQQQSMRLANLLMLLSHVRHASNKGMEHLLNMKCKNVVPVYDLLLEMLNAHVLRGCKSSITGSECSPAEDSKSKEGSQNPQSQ

Structure (SMILES) | outcome | AC50
CCC(C)c1cc([N+](=O)[O-])cc([N+](=O)[O-])c1O (stereo not drawn) | inactive | –
CCCCCCCCCc1ccc(O)cc1 | – | 12.7 µM (active) and 12.4 µM (active)
Cc1cc(O)ccc1Cl | – | 47 µM (active)
Cc1ccc(O)c(C)c1 | inactive | –
CN(C)CCO | inactive | –
OCC(O)CO | inactive | –
CC#Cc1cc(C)nc(Nc2ccccc2)n1 | inactive | –
NS(=O)(=O)C(F)(F)C(F)(F)C(F)(F)C(F)(F)C(F)(F)C(F)(F)C(F)(F)C(F)(F)F | – | 86.7 µM (active)
O=C(O)C(F)(F)C(F)(F)C(F)(F)C(F)(F)C(F)(F)C(F)(F)C(F)(F)C(F)(F)F | inactive | –
C[C@]12CCC(=O)C=C1CC[C@@H]1[C@@H]2CC[C@]2(C)C(=O)CC[C@@H]12 | inactive | –
CCCN(CCC)N=O | inactive | –
C1CC2OC2CC1C1CO1 (stereo not drawn) | inactive | –
O=C(O)C(F)(F)C(F)(F)C(F)(F)C(F)(F)C(F)(F)F | inactive | –
O=C(N[C@H]1CN2CCC1CC2)c1cc2ccoc2cn1 | inactive | –
O=C(NC(=O)c1c(F)cccc1F)Nc1cc(Cl)c(OC(F)(F)C(F)F)c(Cl)c1 | inactive | –
CC(C)(O)C(=O)Nc1ccc([N+](=O)[O-])c(C(F)(F)F)c1 | inactive | –
ClC1=C(Cl)[C@]2(Cl)[C@@H]3[C@@H](Cl)[C@H]4O[C@H]4[C@@H]3C1(Cl)C2(Cl)Cl | – | 13.8 µM (active)
C=CC(=O)NCNC(=O)C=C | inactive | –
CCOC(=O)C(O)(c1ccc(Cl)cc1)c1ccc(Cl)cc1 | inactive | –
Oc1ccc(Cl)cc1Cl | – | 50 µM (active)
CC(C)(c1ccccc1)c1ccc(O)cc1 | – | 1.8 µM (active) and 1.91 µM (active) and 2.14 µM (active)
COc1ccc(O)c(C(C)(C)C)c1 | – | 31.8 µM (active)
CCCCCCCCOC(=O)c1ccccc1C(=O)OCCCCCCCC | inactive | –
c1ccc(-c2ccccc2)cc1 | inactive | –
CCC(=O)O[C@H]1CC[C@H]2[C@@H]3CCC4=CC(=O)CC[C@]4(C)[C@H]3CC[C@]12C | inactive | 12.2 µM (active) and 4.06 µM (active) and 12.3 µM (active)
CC(C)C(=O)OCC(C)(C)C(OC(=O)C(C)C)C(C)C (stereo not drawn) | inactive | –
Nc1ccc(-c2ccc(N)cc2)cc1 | inactive | –
